Inconclusive results are not listed. The list shows a part of the results. The source made the active and inactive calls. Unless noted, calls follow the shape of the dose curve; as a rule, active = well fitted curve in the direction sought with a large enough effect; inconclusive = small, poorly fitted or top-dose-only effect, or another doubt; inactive = no such curve, though single readings can be large; an effect the other way counts as inactive or inconclusive.
How the values were obtained:
[1] = target: ATP-dependent 6-phosphofructokinase (Trypanosoma brucei brucei) (UniProt O15648); experiment: qHTS Assay to Find Inhibitors of T. brucei phosphofructokinase: hit validation (AID 492961);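 also: luminescence reports ADP formed as PFK phosphorylates fructose-6-phosphate with ATP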
Chain of ATP-dependent 6-phosphofructokinase (Trypanosoma brucei brucei) (O15648 whole entry, looked up): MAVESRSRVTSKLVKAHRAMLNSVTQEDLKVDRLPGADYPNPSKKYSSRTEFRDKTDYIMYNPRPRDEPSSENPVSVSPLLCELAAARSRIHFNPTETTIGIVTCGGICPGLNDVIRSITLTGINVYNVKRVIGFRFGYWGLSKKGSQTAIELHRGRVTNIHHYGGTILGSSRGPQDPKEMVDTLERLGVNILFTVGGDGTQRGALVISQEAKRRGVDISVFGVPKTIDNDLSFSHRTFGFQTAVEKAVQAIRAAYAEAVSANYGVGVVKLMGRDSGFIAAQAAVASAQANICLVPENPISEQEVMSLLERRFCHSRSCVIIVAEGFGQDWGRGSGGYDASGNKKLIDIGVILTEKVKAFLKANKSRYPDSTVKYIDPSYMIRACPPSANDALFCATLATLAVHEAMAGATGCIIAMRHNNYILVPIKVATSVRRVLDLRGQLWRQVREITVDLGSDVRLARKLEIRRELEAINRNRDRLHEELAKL
Procedure, shortened: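 Inhibition of parasite PFK is measured as reduced ADP formation, quantified via luciferase after ATP depletion. Assay used 0.1 mM ATP, 0.5 mM F6P, 1.25 nM enzyme, 45 min incubation.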

[2] = S16 Schwann cell PMP22 intronic element beta-lactamase assay (AID 624044; calls by dose curve; also: nearly all actives have a fitted effect of over 15% in size)
Procedure, shortened: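 Rat S16 Schwann cells with beta-Lac driven by a PMP22 intronic element, compound-treated 24 h at 37 °C. LiveBLAzer FRET B/G read: 460 nm normalized to potassium clavulanate vs DMSO; 535 nm FRET as viability; concentration-effect curves classified.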

[3] = tested on: 3D7; experiment: qHTS profiling for inhibitors of Plasmodium falciparum proliferation (AID 504749); also: nearly all actives have a fitted effect of over 60% in size; also: potency is read from the fitted curve at half-maximal effect; details: P. falciparum in erythrocytes, SYBR Green DNA, 72 h; series mostly up to 28.7 µM
Procedure, shortened: (§1)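 P. falciparum-infected erythrocytes (0.3% parasitemia, 2.5% hematocrit) incubated with compound 72 h at 37 C, 5% CO2. Parasite DNA detected by SYBR Green after lysis, overnight at room temperature; normalised to 0.29 uM artemisinin and DMSO.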

[4] = tested on: ATS189; experiment: as above; details: P. falciparum in erythrocytes, SYBR Green DNA, 72 h; series mostly up to 28.7 µM
Procedure, shortened: as §1

[5] = tested on: ATS95; experiment: as above; details: P. falciparum in erythrocytes, SYBR Green DNA, 72 h; series mostly up to 28.7 µM
Procedure, shortened: as §1

[6] = tested on: CP260; experiment: as above; details: P. falciparum in erythrocytes, SYBR Green DNA, 72 h; series mostly up to 28.7 µM
Procedure, shortened: as §1

[7] = tested on: CP265; experiment: as above; details: P. falciparum in erythrocytes, SYBR Green DNA, 72 h; series mostly up to 28.7 µM
Procedure, shortened: as §1

[8] = tested on: CP286; experiment: as above; details: P. falciparum in erythrocytes, SYBR Green DNA, 72 h; series mostly up to 28.7 µM
Procedure, shortened: as §1

[9] = tested on: CP335; experiment: as above; details: P. falciparum in erythrocytes, SYBR Green DNA, 72 h; series mostly up to 28.7 µM
Procedure, shortened: as §1

[10] = tested on: DIV30; experiment: as above; details: P. falciparum in erythrocytes, SYBR Green DNA, 72 h; series mostly up to 28.7 µM
Procedure, shortened: as §1

[11] = tested on: Dd2; experiment: as above; details: P. falciparum in erythrocytes, SYBR Green DNA, 72 h; series mostly up to 28.7 µM
Procedure, shortened: as §1

[12] = tested on: ECU; experiment: as above; details: P. falciparum in erythrocytes, SYBR Green DNA, 72 h; series mostly up to 28.7 µM
Procedure, shortened: as §1

[13] = tested on: GB4; experiment: as above; details: P. falciparum in erythrocytes, SYBR Green DNA, 72 h; series mostly up to 28.7 µM
Procedure, shortened: as §1

[14] = tested on: HB3; experiment: as above; details: P. falciparum in erythrocytes, SYBR Green DNA, 72 h; series mostly up to 28.7 µM
Procedure, shortened: as §1

[15] = tested on: P93_24; experiment: as above; details: P. falciparum in erythrocytes, SYBR Green DNA, 72 h; series mostly up to 28.7 µM
Procedure, shortened: as §1

[16] = tested on: PC15; experiment: as above; details: P. falciparum in erythrocytes, SYBR Green DNA, 72 h; series mostly up to 28.7 µM
Procedure, shortened: as §1

[17] = tested on: PC26; experiment: as above; details: P. falciparum in erythrocytes, SYBR Green DNA, 72 h; series mostly up to 28.7 µM
Procedure, shortened: as §1

[18] = tested on: TAB165; experiment: as above; details: P. falciparum in erythrocytes, SYBR Green DNA, 72 h; series mostly up to 28.7 µM
Procedure, shortened: as §1

[19] = target: DNA repair nuclease/redox regulator APEX1 (Homo sapiens) (UniProt P27695); experiment: Confirmation qHTS Assay for Inhibitors of the Human Apurinic/apyrimidinic Endonuclease 1 (APE1) (AID 2572); also: nearly all actives have a fitted effect of over 30% in size; also: potency is read from the fitted curve at half-maximal effect
Chain of DNA repair nuclease/redox regulator APEX1 (Homo sapiens) (P27695 whole entry, looked up): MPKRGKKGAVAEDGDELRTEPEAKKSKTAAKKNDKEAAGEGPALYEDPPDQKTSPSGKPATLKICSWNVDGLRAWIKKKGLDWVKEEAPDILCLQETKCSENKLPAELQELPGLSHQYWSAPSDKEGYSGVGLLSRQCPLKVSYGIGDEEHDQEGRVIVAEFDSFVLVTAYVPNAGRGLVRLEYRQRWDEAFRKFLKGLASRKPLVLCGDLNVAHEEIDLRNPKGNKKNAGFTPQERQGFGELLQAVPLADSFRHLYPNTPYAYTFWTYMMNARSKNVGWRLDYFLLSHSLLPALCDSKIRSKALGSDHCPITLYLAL
Procedure, shortened: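 Enzyme preincubated 15 min at room temperature with compound; reaction started with 50 nM final double-stranded THF abasic-site substrate (5'-TAMRA, 3'-BHQ-2). Fluorescence read kinetically (525/598 nm); third-minus-first read difference gives reaction progress.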

[20] = target: Luciferin 4-monooxygenase (Photinus pyralis) (UniProt P08659); experiment: Biochemical firefly luciferase enzyme assay for NPC (AID 624030);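 also: purified P. pyralis luciferase at 10 nM with luciferin and ATP substrate; nearly all actives have a fitted effect of over 70% in size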
Chain of Luciferin 4-monooxygenase (Photinus pyralis) (P08659 whole entry, looked up): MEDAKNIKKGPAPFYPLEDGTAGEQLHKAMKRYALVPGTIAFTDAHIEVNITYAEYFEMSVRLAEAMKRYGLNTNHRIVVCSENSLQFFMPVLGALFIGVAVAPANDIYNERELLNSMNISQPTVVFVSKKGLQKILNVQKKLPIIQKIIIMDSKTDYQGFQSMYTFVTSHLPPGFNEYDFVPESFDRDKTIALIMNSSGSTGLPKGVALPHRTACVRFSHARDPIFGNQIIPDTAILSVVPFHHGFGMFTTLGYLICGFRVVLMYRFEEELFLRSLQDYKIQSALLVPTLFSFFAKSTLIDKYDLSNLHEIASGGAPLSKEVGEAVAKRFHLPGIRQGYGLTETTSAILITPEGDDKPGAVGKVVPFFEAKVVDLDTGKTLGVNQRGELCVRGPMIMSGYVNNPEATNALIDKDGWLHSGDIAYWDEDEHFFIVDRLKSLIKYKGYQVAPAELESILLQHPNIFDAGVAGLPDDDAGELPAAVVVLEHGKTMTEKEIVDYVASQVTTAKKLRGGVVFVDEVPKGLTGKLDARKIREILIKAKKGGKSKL
Procedure, shortened: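 Purified P. pyralis luciferase at 10 nM in 50 mM Tris Acetate (final), luminescence read within 5 minutes of enzyme addition to compounds. Activity normalised to PTC124 versus DMSO; concentration-response curves classed by r2, magnitude and activity.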

Measured: Potency

Cc1c(C(=O)O)c(O)cc2c1C(=O)c1c(O)c([C@H]3O[C@H](CO)[C@@H](O)[C@H](O)[C@H]3O)c(O)c(O)c1C2=O
inactive: [1] | [2] | [3] | [4] | [5] | [6] | [7] | [8] | [9] | [10] | [11] | [12] | [13] | [14] | [15] | [16] | [17] | [18]

Cc1cc(C)c2nc(-c3ccco3)cc(C(=O)O)c2c1
active: [19] 12.6 µM

Cc1ccc(Cc2cnc(N)s2)o1
inactive: [19]

N/C(=N\OC(=O)Nc1ccccc1)c1ccno1
inactive: [19]

Cc1ccc(-c2nc(SCC(=O)Nc3ccccc3OC(F)F)c3c(C)c(C(=O)O)sc3n2)cc1
active: [19] 7.94 µM

NS(=O)(=O)c1cc2c(cc1Cl)N[C@H](Cc1ccccc1)NS2(=O)=O
inactive: [1] | [20] | [2] | [3] | [4] | [6] | [7] | [8] | [9] | [10] | [11] | [12] | [13] | [14] | [15] | [16] | [17] | [18]

CC(C)(C)NC[C@@H](O)c1ccc(O)c(CO)n1
inactive: [1] | [20] | [2] | [3] | [4] | [5] | [6] | [7] | [8] | [9] | [10] | [11] | [12] | [13] | [14] | [15] | [16] | [17] | [18]

CN(C)[C@H]1C(=O)C(C(=O)NCN2CCCC2)=C(O)[C@]2(O)C(=O)C3=C(O)c4c(O)cccc4[C@](C)(O)[C@H]3C[C@H]12
inactive: [2] | [3] | [4] | [5] | [6] | [7] | [8] | [9] | [10] | [11] | [12] | [14] | [15] | [16] | [17] | [18]

Cc1cn([C@H]2C[C@H](N=[N+]=[N-])[C@H](CO)O2)c(=O)[nH]c1=O
inactive: [20] | [3] | [4] | [5] | [6] | [7] | [8] | [9] | [11] | [12] | [13] | [14] | [15] | [16] | [17] | [18]

O=C(O)[C@@H](S)[C@H](S)C(=O)O
active: [3] 8.91 µM | [5] 6.31 µM | [6] 5.01 µM | [7] 8.91 µM | [8] 7.08 µM | [9] 6.75 µM | [10] 6.75 µM | [12] 11.2 µM | [13] 13.5 µM | [14] 10 µM | [15] 4.47 µM | [17] 8.49 µM | [18] 11.2 µM
inactive: [20] | [2]

C[C@]12CC[C@H]3c4ccc(O)cc4CC[C@@H]3[C@H]1CC[C@@H]2OC(=O)CCC1CCCC1
active: [11] 14.1 µM | [13] 12 µM | [16] 12.6 µM
inactive: [1] | [20] | [2] | [5]
